{"source": "PubChem BioAssay (NCI)", "note": "The panel holds about 83,000 compounds, 20% with a hit somewhere; the sample as a whole holds those more often.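 Method: cells in 96-well plates; compound added at one concentration; 48 h incubation; percent growth measured; values under 10 scored active.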 A number with no mark means an inactive call. Calls of active or inactive are those of the source."}
{"system": "U251 CNS", "assay": "NCI-60 one-dose screen, 48 h (100 = growth as untreated, 0 = no growth, -100 = all killed)", "conditions": "10 µM unless noted", "procedure": "Growth inhibition of the U251 human tumor cell line is measured as a screen for anti-cancer activity. Cells are grown in 96 well plates and exposed to the test compound for 48 hours. Compounds are tested at a single concentration, which is 10^-5 M for most compounds. The reported endpoint is percent growth (GI% or GIPRCNT), where numbers from 0 - 100% represent growth inhibition, and numbers from -100% - 0 represent cell death. For example, a value of 40 represents 60% growth inhibition. A value of 0 means no net growth occurred over the course of the experiment. A value of -40 indicates 40% of cells at the beginning of the experiment died by the end of the experiment. A value of -100 means all cells are dead at the end of the experiment.\nNCI-60 Human Tumor Cell Lines Screen was performed using the standard one-dose NCI protocol, which is described in more detail at https://dtp.cancer.gov/discovery_development/nci-60/default.htm.\nCompounds with GIPRCNT values below 10 were considered active. Activity score was based on GIPRCNT using the following formula: […]\nScore is 0 for GIPRCNT values of 100 or above, 50 for GIPRCNT values of 0, and 100 for GIPRCNT values of -100."}
{"smiles": "CCOc1ccc(C(=O)Nc2ncc(Cc3ccc(F)cc3)s2)cc1", "growth": "16%"}
{"smiles": "Cc1ccc(-c2cc3nc(C(Cl)Cl)nc(-c4ccco4)n3n2)cc1", "growth": "1.02% (active)"}
{"smiles": "CCOC(=O)c1c(Nc2ccccc2)nn2c(-c3cccs3)ccnc12", "growth": "88.6%"}
{"smiles": "COc1cc(C2N=C(NNc3ccccc3)NC(C)=C2C(C)=O)ccc1O", "note": "(stereo not given)", "growth": "100%"}
{"smiles": "C#C[C@]1(O)CC[C@H]2[C@@H]3CC=C4c5sc(-c6ccc7c(c6)OCO7)nc5CC[C@]4(C)[C@H]3CC[C@@]21C", "growth": "-24.5% (active)"}
{"smiles": "CS(=O)(=O)Nc1cc(-c2ccc3ncc(C#N)c(NCc4cccc(F)c4)c3c2)cnc1Cl", "growth": "10.3%"}
{"smiles": "CNC1CCc2c(sc(NC(=O)c3ccc(C(C)(C)C)cc3)c2C(N)=O)C1", "note": "(stereo not given)", "growth": "3.54% (active)"}
{"smiles": "O=C(Nc1nc2ccc([N+](=O)[O-])cc2s1)Nc1ccccc1Cl", "growth": "29.2%"}
{"smiles": "CCCCCc1ccc(S(=O)(=O)Nc2cccc(-c3csc(NC(=O)CN4CCN(C)CC4)n3)c2)cc1", "growth": "49.7%"}
{"smiles": "C=CCn1c(SCC(=O)Nc2ccc(C(=O)/C=C/c3ccc(C)cc3)cc2)nnc1-c1c[nH]c2ccccc12", "growth": "92.2%"}
{"smiles": "O=c1[nH]c2ccccc2cc1CSc1ccccc1Nc1nccc(-c2ccc(Cl)cc2)n1", "growth": "104%"}
{"smiles": "CCc1ccc(SC2c3ccc(N(CC)CC)cc3Oc3nc(N)c(C#N)c(N)c32)cc1", "note": "(stereo not given)", "growth": "-71.3% (active)"}
{"smiles": "COc1cc2nc(Cl)nc(Nc3cccc(C4=Nc5c(N)nc(N)nc5NC(c5ccc(F)cc5)C4)c3)c2cc1OC", "note": "(stereo not given)", "growth": "-22% (active)"}
{"smiles": "Cc1cc(C)cc(C(=O)Nc2cccc(C#Cc3cccc4[nH]nc(N)c34)c2)c1", "growth": "72.2%"}
{"smiles": "NS(=O)(=O)c1ccc(Nc2nc(SCC(=O)c3ccc(Cl)cc3)nc3c2CCCC3)cc1", "growth": "51.3%"}
{"smiles": "CCCSc1nc(Nc2ccc(/C(C)=N\\NC(N)=S)cc2)c(C#N)c(-c2ccccc2)n1", "growth": "73.1%"}
{"smiles": "CN(C)CCNC(=O)c1ccc(-c2nc3ccc4[nH]ncc4c3c3c2CCC3)cc1", "growth": "25.3%"}
{"smiles": "Oc1[nH]c2ccccc2c1Nn1c(N=N/C=c2/ccc3c(c2)C=NN=3)n[nH]c1=S", "growth": "111%"}
{"smiles": "CN1CCN(c2ccc(/C=N/n3cnc4oc(-c5ccccc5)cc4c3=N)cc2)CC1", "growth": "100%"}
{"smiles": "CCN(CC)c1ccc2c(c1)Oc1nc(N)c(C#N)c(N)c1C2Sc1ccc(C)cc1", "note": "(stereo not given)", "growth": "-78.5% (active)"}
{"smiles": "O=C(O)c1ccc(-n2cc(CNc3cc(F)c(F)c(F)c3)c(-c3cccc(F)c3)n2)cc1", "growth": "93.3%"}
{"smiles": "COc1ccc(NCc2cn(-c3ccc(C(=O)O)cc3)nc2-c2cc(C(F)(F)F)cc(C(F)(F)F)c2)cc1", "growth": "102%"}
{"smiles": "CCc1cccc2c3c(sc12)C(c1ccc(OC)cc1)C(C#N)=C(/N=C/c1ccc(Cl)cc1)O3", "note": "(stereo not given)", "growth": "20.1%"}
{"smiles": "O=C(Nc1ccc(Br)cc1)Nc1nc2ccc([N+](=O)[O-])cc2s1", "growth": "0.478% (active)"}
{"smiles": "COc1c(N2CC3CCCNC3C2)c(F)cc2c(=O)c(C(=O)N/N=C/c3ccc(F)cc3)cn(C3CC3)c12", "note": "(stereo not given)", "growth": "81.4%"}
{"smiles": "COc1cc(-c2nc(SCCC(C)C)nc(NNC(=O)c3ccncc3)c2C#N)cc(OC)c1OC", "growth": "79.7%"}
{"smiles": "C/C(=N\\O)[C@H]1C[C@]23CC[C@]4(C)[C@H](CC[C@@H]5[C@@]6(C)CC/C(=N/O)C(C)(C)[C@@H]6CC[C@]54C)[C@H]2[C@H](C)C1(C)OC3", "growth": "110%"}
{"smiles": "COc1cc(OC)c(S(N)(=O)=O)cc1C(C)=O", "growth": "105%"}
{"smiles": "COc1cc(OC)c(S(N)(=O)=O)cc1C(=O)/C=C/c1ccc(C)cc1", "growth": "14.5%"}
{"smiles": "Cc1c(Cl)cccc1S(=O)(=O)Nc1ccc2c(c1)C(=O)N(C1CCC(=O)NC1=O)C2=O", "note": "(stereo not given)", "growth": "95.6%"}
{"smiles": "CCO/C=N/C1=C(C#N)C(c2ccc(F)cc2)c2sc3c(C)cccc3c2O1", "note": "(stereo not given)", "growth": "21.8%"}
{"smiles": "Cc1occc1-c1nc2s/c(=C/c3ccc(-c4cc(C(F)(F)F)ccc4Cl)o3)c(=O)n2n1", "growth": "105%"}
{"smiles": "Cn1ccnc1C(=O)/C=C/c1ccc(NC(=O)c2ccc(F)cc2)cc1", "growth": "23.3%"}
{"smiles": "Cc1cc(C)c2sc(=O)n(Cc3nnc(SCCC(=O)O)o3)c2n1", "growth": "102%"}
{"smiles": "CCNC(=O)Oc1ccc(/C(=C(/C)c2ccccc2)c2ccc(OCCN3CCCCCC3)cc2)cc1", "growth": "-44.6% (active)"}
{"smiles": "Nn1c(N/N=C/c2nc3ccccc3s2)n[nH]c1=S", "growth": "113%"}
{"smiles": "CC(Nc1c(C#N)cnc2ccc(-c3cnc(N)nc3)cc12)c1ccccc1", "note": "(stereo not given)", "growth": "21%"}
{"smiles": "Cc1nc2ncc(-c3ccc4ncnc(NCc5ccccc5)c4c3)cc2[nH]1", "growth": "75.4%"}
{"smiles": "COc1ccc(-n2c(SCc3nnc(NC(=O)c4ccc(Br)cc4)s3)nc3cc(OC)c(OC)cc3c2=O)cc1", "growth": "86.3%"}
{"smiles": "Cc1nc(-c2ccccc2O)ccc1C(=O)N=Nc1c(O)[nH]c2ccc(Br)cc12", "growth": "103%"}
